# Assay results reported in ChEMBL document CHEMBL3988442, “University of Dundee, Small-Polar-MMV Screening Library” (2021).
# The campaign covered roughly 48,000 compounds. About 13,000 (27%) showed an effect of 50% or more. Some of the results follow.
# Tested on: Wolbachia pipientis
# Experiment: Anti-Wolbachia Cell-Based Screen
# Type: functional
# Design: scale not given: in the data most compounds retested in dose-response had high values
# Conditions: 5 µM
row,SMILES,Percent Effect [%]
1,CC(C)CC(CO)NS(=O)(=O)Cc1ccon1 (centres undefined),92.95
2,CC(O)CN1CCN(C(=O)c2ccc(CN(C)C)cc2)CC1 (centres undefined),105.8
3,CCS(=O)(=O)N1CCN(CC(F)(F)F)CC1,6.417
4,CCC(CC)c1cc(CNC(=O)N2CCN(CC)CC2)on1,1.8
5,CN(CCc1ccc2c(c1)CCO2)CC1CCS(=O)(=O)C1 (centres undefined),6.378
6,Cc1ccc(F)c(C(=O)NC2CCC(N3C(=O)CCC3=O)CC2)c1 (centres undefined),-6.109
7,Cc1cnc(CNc2ccc(C(=O)NCc3ccco3)cc2C)o1,-1.967
8,COC(=O)Cn1c(=O)nc2n1C(=O)N(c1ccccc1)C2,-2.891
9,CCS(=O)(=O)N1CCc2c(cccc2NCc2nc(C)c(C)o2)C1,13.37
10,Cc1nc(CN2CCC3(C2)CN(Cc2ccco2)C3)cs1,129
11,O=C(CN1CCCCC1Cn1cccn1)NC1CCOCC1 (centres undefined),-17.79
12,CC(=O)N1Cc2ccccc2C[C@H]1C(=O)N(C)Cc1ccccn1,-7.664
13,O=C(NC1CCCC1)c1cc(Cn2cnc3ccccc32)on1,-23.61
14,NC(=O)c1cn[nH]c1C1CCCN1C(=O)c1ccccc1 (centres undefined),135.8
15,Cc1cc2n(n1)CC(CNC1CCN(C3CC3)CC1)CN2 (centres undefined),-6.962
16,CNS(=O)(=O)c1ccc(C(=O)N2CCCC(n3cccn3)C2)cc1 (centres undefined),-7.031
17,COCCN1CCC2(CCN(C(=O)c3ccc(F)cc3)CC2)C1=O,82.71
18,Cn1cc(C(=O)N2CCCC(n3cncn3)C2)ccc1=O (centres undefined),-4.437
19,COCC(=O)N1CCC2(CC1)CC(N1CCOCC1)c1ccc(C)cc12 (centres undefined),6.475
20,COc1ccc(CN(C)[C@@H]2CN(C(=O)c3cccn3C)C[C@H]2O)cc1,98.88
21,CCN(CC)CC(=O)NCCc1csc(N2CCCC2)n1,7.841
22,CCc1n[nH]c(C2CN(CC(=O)NCCc3ccsc3)CCO2)n1 (centres undefined),-8.362
23,COc1ccccc1CN1CCC(O)(Cn2ccc3ncccc32)CC1,82.78
24,CC(C)CC(NS(C)(=O)=O)C(=O)N(C)Cc1nnc2n1CCC2 (centres undefined),-5.124
25,CC1CCCN(c2ncc(C(=O)NCc3ccc(F)c(Cl)c3)c(N)n2)C1 (centres undefined),73.04

row,SMILES,Percent Effect [%]
1,Cn1cccc1C(=O)N1CCN(Cc2cccnc2)c2ncccc2C1.O=C(O)C(F)(F)F.O=C(O)C(F)(F)F,51.12
2,CNC(=O)CC1c2cccnc2C(=O)N1Cc1ccccc1 (centres undefined),136.6
3,Cc1ccc([C@]2(O)CC[C@H]3CN(Cc4cccc(F)c4F)C[C@H]32)nc1.O=C(O)CC(O)(CC(=O)O)C(=O)O,118
4,Cc1ccc(CN2C[C@@H]3[C@@H](C(=O)NCC4CC4)CCS(=O)(=O)[C@@H]3C2)cc1.O=C(O)C(F)(F)F,110.7
5,CCCC(O)CN1CC(C)(C)CN(C(=O)c2ccccc2)CC1=O (centres undefined),122.4
6,CS(=O)(=O)N1CC[C@H]2O[C@@H](C(=O)NCc3ccco3)CC[C@H]21,-0.8352
7,COCCN(C)C(=O)Nc1ccn(-c2cccc(C(F)(F)F)c2)n1,-15.63
8,Cc1nc(C)c(C(=O)NCCOc2ccc(C(F)(F)F)cn2)o1,-28.79
9,O[C@@H]1C[C@@H](c2nc(-c3ccccc3)no2)N(CC2CCCCC2)C1,-2.196
10,CCc1nc(C)c(C2CC(=O)Nc3c2c(C(C)(C)C)nn3C)[nH]1 (centres undefined),-1.206
11,O=C(c1cncc(N2CCC3(CCCNC3)C2)n1)N1CCCC1 (centres undefined),43.3
12,COc1ccccc1-c1ccccc1CC1(C(=O)O)CCNCC1,100.9
13,Cc1ccoc1C(=O)N1CC(C(=O)N2CCOCC2)C2(CCOCC2)C1 (centres undefined),-39.43
14,CC(C)N1CCC(NC(=O)NCc2cccnc2)C1 (centres undefined),-0.2987
15,O=C(NC1CCCN(c2ccc(OC(F)F)cc2)C1)c1cnc[nH]1 (centres undefined),-8.702
16,CC(C)(Oc1ccc2c(c1)CCCC2=O)C(=O)NCc1ccco1,-1.632
17,CNC(=O)NC(=O)CN1CCCN(CC(F)(F)F)CC1,5.4
18,Cc1ccc(CN2CCOC3(CCCN(c4cccc(F)c4)C3)C2)o1.O=C(O)C(F)(F)F.O=C(O)C(F)(F)F (centres undefined),-11.31
19,Cc1cccc(CN2CCC3(CCC(CC(=O)N(C)C)CC3)CC2)n1.O=C(O)C(F)(F)F,-48.49
20,COc1cccc(-c2cnnc(N(C)CCC3CCCCO3)n2)c1 (centres undefined),-7.888
21,Cc1nn(C)cc1-c1ccnc(N(C)Cc2cnn(C)c2)n1,-26.11
22,CSCCc1n[nH]c2c1CN(S(=O)(=O)c1cn(C)c(C)n1)CC2,5.686
23,O=C(NCc1nc2cc(F)ccc2[nH]1)c1ccc[nH]1,85.11
24,COCC1c2c(cnn2CC2CC2)CCN1Cc1cc(C)on1.O=C(O)C(F)(F)F.O=C(O)C(F)(F)F (centres undefined),63.1
25,COCc1nnn2c1CN(C(=O)c1ccnnc1)CCC2,-7.41

row,SMILES,Percent Effect [%]
1,COc1ccc(CN2CCC3(CC(Nc4ccncn4)C3)C2)c(OC)c1 (centres undefined),2.421
2,Cc1ncsc1CCN(C)C(=O)c1ccc(Cn2cnnn2)cc1,-0.04633
3,CSc1[nH]nc(NC(=O)c2ccncc2)c1C#N,113.4
4,c1ccc(-n2nnnc2CN2CCCC(Cn3cncn3)C2)cc1 (centres undefined),0.4093
5,Cc1ccc(C2CSCCN2C(=O)c2ccsc2)o1 (centres undefined),6.011
6,Cc1nn(C)c(C)c1CNCc1ccc(N2CCOCC2)nc1.Cl,-2.34
7,O=C1CCOCCN1Cc1ccc(Cl)c(F)c1,-26.47
8,CCN1CCCC(c2c(-c3ccccc3)ncn2Cc2csc(N)n2)C1 (centres undefined),4.265
9,Cc1ccn(CCC(=O)N2CCCC(Cc3cccnc3)C2)n1 (centres undefined),122.4
10,COc1c(CNCC(=O)N2CCN(C)CC2)c(C(C)C)nn1C,95.67
11,C[C@@H]1CN(C(=O)c2nc3ccc(Cl)cn3c2-c2ncc[nH]2)C[C@H](C)O1,103.5
12,O=C1NC[C@@]2(C(=O)O)CN(Cc3ccc(Oc4ccccc4)cc3)C[C@@H]12,22.58
13,Cc1nccn1C1CCCN(C(=O)c2cccc(S(C)(=O)=O)c2)C1 (centres undefined),94.78
14,O=C(C1CC(=O)N(C2CC2)C1)N1CCN(CCn2cccc2)CC1 (centres undefined),-24.19
15,CNc1cc(C)nc(N2CCC3(CC2)[C@H](O)C[C@@H]3O)n1,-5.411
16,COCC(=O)N1CCn2c(Cn3cncn3)cnc2C1C (centres undefined),79.44
17,COCC1CCN(C(=O)c2cc(-c3ccco3)nc3c(Cl)cccc23)C1 (centres undefined),-13.75
18,CCCc1cncnc1N1CCC(NCc2cc3ccccc3[nH]2)CC1,-18.7
19,CC(CC(=O)N1CCN(c2cnccn2)CC1)c1ccc(F)cc1 (centres undefined),3.505
20,CC(C)COC(C)C(=O)NCCNS(C)(=O)=O (centres undefined),116.1
21,N#Cc1cccnc1N1CCN(C(=O)CCC(=O)c2cccs2)CC1,2.306
22,Cc1ccc(CNC(=O)CNCC2CCN(CCO)CC2)s1,0.4784
23,Cc1ncsc1CN1CCn2c(COCC3CC3)cnc2C1C.O=C(O)C(F)(F)F (centres undefined),6.232
24,O=C(CC(F)(F)F)N1C[C@@H]2CC[C@H](C1)N(Cc1ccccc1)C2=O,-3.015
